Legend:
Details in all cases: concentration: 1 μM,replicates: in singlicate; n = 1
CSNK1G1 = system: CSNK1G1
CSNK1G2 = system: CSNK1G2
CSNK1G3 = system: CSNK1G3
CSNK2A1 = system: CSNK2A1
CSNK2A2 = system: CSNK2A2
CTK = system: T1, CTK
T1 construct: gene MATK

DAPK1 = system: DAPK1
DAPK2 = system: DAPK2
DAPK3 = system: DAPK3
DCAMKL1 = system: T2, DCAMKL1
T2 construct: gene DCLK1
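Note: KINOMEscan kinase panel screen.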

Compound | %Inh (CSNK1G1) [%] | %Inh (CSNK1G2) [%] | %Inh (CSNK1G3) [%] | %Inh (CSNK2A1) [%] | %Inh (CSNK2A2) [%] | %Inh (CTK) [%] | %Inh (DAPK1) [%] | %Inh (DAPK2) [%] | %Inh (DAPK3) [%] | %Inh (DCAMKL1) [%]
O=C(Nc1cccc(C(F)(F)F)c1)c1cccc(Oc2ccc3nccn3n2)c1 | 1 | 10 | 1 | 0 | 0 | 69 | 0 | 0 | 0 | 0
NC(=O)Nc1sc(-c2ccc(F)cc2)cc1C(N)=O [GW789449] | 0 | 0 | 0 | 49 | 81 | 22 | 32 | 0 | 38 | 0
Cc1ccc(C(=O)Nc2ccc(Oc3ccc4nc(NC(=O)C5CC5)cn4c3)c(F)c2)c(=O)n1-c1ccccc1 | 2 | 0 | 0 | 0 | 0 | 0 | 0 | 0 | 2 | 2
CNC(=O)c1ccccc1Nc1nc(Nc2cccc(CS(C)(=O)=O)c2)ncc1C.O=CO [GSK1520489] | 27 | 61 | 26 | 92.3 | 98.6 | 38 | 89 | 57 | 81 | 37
FC(F)(F)c1cc(Br)cc(Nc2nccc(-c3cnn4ncccc34)n2)c1 [GW810578] | 13 | 31 | 0 | 0 | 32 | 0 | 2 | 1 | 18 | 19
Cn1ccc2ncnc(Oc3ccc(NC(=O)Nc4cccc(C(F)(F)F)c4)c(F)c3)c21 | 9 | 20 | 0 | 0 | 0 | 0 | 1 | 0 | 13 | 12
CCNCC(Cc1ccccc1)NC(=O)c1cc(Br)c(-c2ccnc3[nH]ccc23)s1.Cl.Cl (stereo not shown) [GSK1383280] | 8 | 5 | 46 | 87 | 71 | 0 | 7 | 9 | 28 | 42
COc1ccc(Nc2nccc(N3CCC(NC(=O)c4cccc(C#N)c4)C3)n2)cc1 (stereo not shown) [GSK1379730] | 3 | 0 | 0 | 0 | 0 | 0 | 0 | 0 | 4 | 8
Nc1nccc(-c2ccc3c(N)n[nH]c3c2)n1 [GSK1034945] | 0 | 0 | 19 | 41 | 64 | 0 | 45 | 0 | 19 | 12
Cc1ccc(Nc2ccnc(Nc3ccc4c(c3)CS(=O)(=O)C4)n2)cc1O.Cl [GW579362] | 10 | 0 | 19 | 63 | 84 | 25 | 63 | 38 | 70 | 25
O=C(Nc1n[nH]c2cc(-c3ccco3)ccc12)C1CC1 [SB-737447] | 0 | 0 | 15 | 31 | 68 | 34 | 0 | 7 | 10 | 7
O=C(Nc1ccccc1)c1cccc(Oc2ccc3nccn3n2)c1 | 10 | 6 | 0 | 0 | 11 | 28 | 100 | 0 | 0 | 0
Cn1ccc2ncnc(Oc3ccc(NC(=O)Nc4cncc(C(F)(F)F)c4)c(Cl)c3)c21 | 0 | 5 | 0 | 0 | 0 | 0 | 0 | 0 | 0 | 0
COc1cc2nccc(Nc3ccc(Oc4ccccc4)cc3)c2cc1OC.Cl [GI261656] | 0 | 0 | 25 | 0 | 24 | 0 | 0 | 0 | 2 | 0
Cn1ccc2ncnc(Oc3ccc(NC(=O)Nc4cc(C(C)(C)C)on4)c(Cl)c3)c21 | 17 | 15 | 0 | 21 | 30 | 48 | 0 | 0 | 0 | 25
N#Cc1cccc(C(=O)NC2CCN(c3ccnc(Nc4ccc(F)cc4)n3)C2)c1 (stereo not shown) [GSK1379708] | 0 | 4 | 6 | 0 | 0 | 0 | 0 | 0 | 11 | 0

Compound | %Inh (CSNK1G1) [%] | %Inh (CSNK1G2) [%] | %Inh (CSNK1G3) [%] | %Inh (CSNK2A1) [%] | %Inh (CSNK2A2) [%] | %Inh (CTK) [%] | %Inh (DAPK1) [%] | %Inh (DAPK2) [%] | %Inh (DAPK3) [%] | %Inh (DCAMKL1) [%]
Cc1n[nH]c2cc(Nc3ccnc(Nc4cccc(CN5CCOCC5)c4)n3)ccc12 [GW682569] | 0 | 0 | 22 | 31 | 27 | 0 | 58 | 25 | 68 | 4
C[C@@H]1CNc2c(sc3ccc4nc(-c5ccncc5)ccc4c23)C(=O)N1 | 16 | 15 | 21 | 38 | 0 | 0 | 30 | 24 | 13 | 4
C[C@@H](Oc1cc(-n2cnc3cc(-c4cnn(C)c4)ccc32)sc1C(N)=O)c1ccccc1Cl [GSK580432] | 30 | 0 | 15 | 7 | 67 | 0 | 75 | 43 | 34 | 10
O=C(NOCC1CC1)c1cc(Br)c(F)c(F)c1Nc1ccc(I)cc1Cl | 0 | 0 | 9 | 14 | 6 | 0 | 29 | 0 | 0 | 22
CS(=O)c1ccc(-c2coc3ccc(-c4n[nH]c(=O)o4)cc23)cc1 (stereo not shown) | 0 | 20 | 5 | 100 | 99.8 | 0 | 52 | 67 | 59 | 3
COc1cc(Nc2nccc(N3CCC(NC(=O)c4cccc(C#N)c4)C3)n2)cc(OC)c1OC (stereo not shown) [GSK1379751] | 0 | 0 | 7 | 0 | 0 | 0 | 0 | 0 | 6 | 5
O=C(Nc1cccc(Oc2ccc3nccn3n2)c1)Nc1cccc(C(F)(F)F)c1 | 0 | 0 | 26 | 0 | 3 | 49 | 14 | 0 | 0 | 0
C[C@@H](Oc1cc(-n2cnc3cc(-c4ccncc4)ccc32)sc1C(N)=O)c1ccccc1Cl [GSK479719] | 13 | 0 | 23 | 0 | 35 | 21 | 61 | 30 | 22 | 0
Cc1ccn2nc(-c3ccc(F)cc3)c(-c3ccncc3)c2c1.Cl [GW457859] | 29 | 12 | 31 | 0 | 14 | 0 | 15 | 6 | 0 | 10
Cn1ccc2ncnc(Oc3ccc(NC(=O)Nc4cnn(C(C)(C)C)c4)c(Cl)c3)c21 | 0 | 32 | 0 | 0 | 38 | 20 | 8 | 0 | 0 | 10
Cc1cccc(-c2nc(Nc3ccncc3)c3sccc3n2)n1 [GW869641] | 0 | 1 | 13 | 6 | 30 | 20 | 18 | 11 | 36 | 0
CCOC(=O)N1CCC(n2cnc(-c3ccc(F)cc3)c2-c2ccnc(N)n2)CC1 [SB-219952] | 4 | 12 | 0 | 19 | 9 | 0 | 25 | 0 | 0 | 22
Cn1cc(-c2cccc3c(N)c(C(N)=O)nnc23)cn1 | 13 | 7 | 10 | 26 | 33 | 32 | 3 | 16 | 5 | 7
CS(=O)(=O)Nc1ccc(-c2ccnc3[nH]ccc23)cc1 [GSK993273] | 0 | 0 | 17 | 0 | 16 | 0 | 73 | 54 | 89 | 6
CN(c1cccc(CNc2nc(Nc3ccc4c(c3)CC(=O)N4)ncc2C(F)(F)F)c1)S(C)(=O)=O | 0 | 5 | 16 | 35 | 44 | 0 | 35 | 0 | 1 | 55

Source: PMC5540273 (PLoS ONE, 2017)
